G9a inh = blocks human histone lysine methyltransferase G9a. Q96KQ7. G9a H3K9 monomethylation, AlphaScreen, 2 h. Potency, µM (top dose mostly 102 µM), for the others: at the top dose activity, negative = inhibition, usual class: inhibitors. hit rate 8.8% among 350,000. AID 504332; further: potency means the concentration at half of the fitted maximal effect; nearly all actives have a fitted effect of over 75% in size
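AlphaScreen read-out: biotin-H3K9 peptide (500 nM) methylation by 20 nM enzyme with 20 uM SAM, 2 h at room temperature after 15 min compound preincubation; anti-monomethyl H3K9 antibody plus donor/acceptor beads, 10 min dark.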
VDR inh = vitamin D3 receptor (human) inhibition | P11473 | VDR-SRC2-3 peptide fluorescence polarization, 2 h | Potency, µM, without a hit: max response, negative = inhibition, most hits filed as inhibitors | hit rate 0.93% among 400,000 | AID 504847; further: potency means the concentration at half of the fitted maximal effect
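Inhibition of the VDR/SRC2-3 peptide interaction is quantified by fluorescence polarization. Compounds (23 nl, pintool) incubate with the reagents for 2 hours at ambient room temperature.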
PLK1 PBD block = PLK1 (human) polo-box domain binding inhibition; P53350; hit rate 2.8% among 360,000; AID 720504; Plk1 PBD binding of FITC phosphopeptide, fluorescence polarization; Potency, µM, for inactives: max response, negative = inhibition, hits mostly inhibitors; further: potency means the concentration at half of the fitted maximal effect; series mostly up to about 57 µM; nearly all actives have a fitted effect of over 65% in size
Target sequence (P53350 whole entry, looked up, the tested form may be a part): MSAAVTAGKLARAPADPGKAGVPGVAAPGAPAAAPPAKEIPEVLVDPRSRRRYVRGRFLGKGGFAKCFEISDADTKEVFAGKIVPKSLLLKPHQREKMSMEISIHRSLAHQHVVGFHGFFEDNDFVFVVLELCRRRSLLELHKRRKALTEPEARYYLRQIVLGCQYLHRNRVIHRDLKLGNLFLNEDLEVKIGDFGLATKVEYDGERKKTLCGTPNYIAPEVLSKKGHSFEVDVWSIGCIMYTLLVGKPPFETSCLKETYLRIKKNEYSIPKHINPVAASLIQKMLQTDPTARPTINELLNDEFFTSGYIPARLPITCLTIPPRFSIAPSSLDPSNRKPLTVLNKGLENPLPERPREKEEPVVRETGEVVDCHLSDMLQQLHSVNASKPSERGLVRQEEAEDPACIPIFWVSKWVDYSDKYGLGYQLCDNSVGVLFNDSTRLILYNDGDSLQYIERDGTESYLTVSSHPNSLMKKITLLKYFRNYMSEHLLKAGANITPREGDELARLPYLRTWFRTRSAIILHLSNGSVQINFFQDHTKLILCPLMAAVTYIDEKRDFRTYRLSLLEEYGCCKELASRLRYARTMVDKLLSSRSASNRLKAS
CCT modulator = cytosolic chaperonin activity modulation. purified chaperonin ATPase assay, HTRF ADP detection, 30 min. activity change, % (concentration not given with the values), hits read low. hit rate 0.3% among 360,000. AID 651819; in the data active means activity change below about -30%
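Enzyme 40 or 20 nM (batch-dependent) in Tris pH 7.4/KCl/MgCl2/DTT; cpd 76 uM single point; ATP 10 uM; 30 min 37 °C; Transcreener ADP HTRF detection, 30 min RT; ratio 665/615.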
MmCpn inh = M. maripaludis TRiC chaperonin inhibition. AID 504842. purified Mm-Cpn ATPase, ADP Transcreener TR-FRET. hit rate 0.031% among 330,000. Potency, µM (highest dose often 76.9 µM), for inactives: at the top dose activity, negative = inhibition, most hits filed as inhibitors; further: potency means the concentration at half of the fitted maximal effect; nearly all actives have a fitted effect of over 80% in size
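Eu-cryptate anti-ADP/ADP-d2 competition gives a ratio inversely related to ADP. Enzyme at 25 nM was pre-exposed to compound for 10 min, then given 10 uM ATP for 30 min, 37°C throughout.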
Sfp inh = blocks B. subtilis Sfp PPTase activity; Q9F4F7; Biochemical Sfp PPTase activity, qHTS; AID 1490; hit rate 3.5% among 310,000; Potency, µM, inactives show largest response in the series, negative = inhibition, actives largely listed as inhibitors;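 further: the enzyme is Sfp with the accession as filed and its product quenches rhodamine fluorescence; potency means the concentration at half of the fitted maximal effect; 0% = enzyme reaction without inhibitor and -100% = no enzyme wells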
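Fluorescence-quenching assay: 15 nM Sfp-PPTase preincubated 15 min at room temperature with compound, then 5 uM rhodamine-CoA and 12.5 uM BHQ-2-labelled YbbR peptide added. Fluorescence (ex 525/em 598 nm) read at start and after 30 min; difference gives rate.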
Numbers without * were called inactive; u = inconclusive; x = no result shown; [ ] = dose if it differs, or a comment. Compounds with a hit are over-represented: about 10% of the library has one in this group of screens. Unless noted, the call rests on the fitted dose curve; in most records, active means well fitted curve in the direction sought with a large enough effect; inconclusive means small, poorly fitted or top-dose-only effect, or another doubt; inactive means no such curve, though single readings can be large; an effect the other way counts as inactive or inconclusive. Unless noted, on the % scale 0 is the no-effect control and ±100 the full control effect.

SMILES | G9a inh | VDR inh | PLK1 PBD block | CCT modulator | MmCpn inh | Sfp inh
CC(C)C[C@@H](CC(=O)N[C@@H](CCC(=O)O)CC(=O)O)NC(=O)[C@@H]1CCCC[C@H]1NC(=O)C[C@H](CCCN)NC(=O)C[C@H](Cc1ccccc1)NC(=O)[C@@H]1CNCC[C@H]1N | x | 5% | x | x | x | -9%
Cc1cc(/C=C2/C(=N)N3C(=NC2=O)SN=C3S(C)(=O)=O)c(C)n1-c1ccc(F)cc1 | 40µM* | -3% | u | -1 | -1% | -13%
COc1ccc(OC)c(-n2c(CN3CCC(C(N)=O)CC3)nc3ccccc3c2=O)c1 | u | -10% | -6% | 1 | 0% | 35µM*
CCC(=O)N1CCc2cc(Br)cc(S(=O)(=O)CCC(=O)N3CCN(c4ccc(OC)cc4)CC3)c21 | -44%[59 µM] | -4% | x | x | x | x
CCCCCCCc1cc2ccccc2c(=O)o1 | x | -5% | x | x | x | -6%
COCc1cc(CNC(=O)C2CCC(=O)N(Cc3cccc(OC)c3)C2)[nH]n1 (configuration not stated) | x | 3% | 0% | -48* | -1% | -2%
C/C(=N\N=c1/sc2ccccc2n1C)c1ccc(N2CCOCC2)cc1 | 7.9µM* | -4% | -17% | -5 | -1% | -6%
CCOc1ccc(CNC(=O)Cc2ccc(NC(=O)N3CCSc4ncccc43)cc2)cc1 | -6%[59 µM] | 7% | x | x | x | x
COc1ccccc1Nc1nn2c(=O)c3ccc(C(=O)NC4CCCCC4)cc3nc2s1 | -31%[59 µM] | 4% | x | x | x | x
COc1cccc(-n2c(CN3CCN(c4ccccn4)CC3)nc3ccc([N+](=O)[O-])cc3c2=O)c1 | 28µM* | -4% | -7% | 0 | 1% | 14µM*
COc1ccc(CNc2nc(NCc3ccc(OC)cc3)n(S(C)(=O)=O)n2)cc1 | -10%[12.7 µM] | -5% | -3% | -3 | 2% | -6%
O=C(NCc1ccc(Cl)cc1)c1ccc(NC(=O)N2CC3CCCN3c3ccccc32)cc1 (configuration not stated) | 10µM* | 9% | x | x | x | x
Cc1cc(O)c(C=O)c2c1C(=O)Oc1c(CO)c(O)c3c(c1O2)C(O)OC3=O (configuration not stated) | u | 18µM* | 7.5µM* | 0 | x | 14µM*
O=c1[nH]c2ccc(NCc3ccc(-c4ccccc4F)o3)cc2[nH]1 | -25%[59 µM] | 12% | x | x | x | x
O=c1c2sc3ccccc3c2n(Cc2ccc(F)cc2)c(=O)n1Cc1ccco1 | -6%[59 µM] | -9% | x | x | x | x
COCCn1c(SCc2cnc(-c3ccccc3)s2)nnc1-c1ccncc1 | -2%[59 µM] | -6% | 27µM* | 0 | -7% | -21%
NS(=O)(=O)c1ccc(NC(=S)NCC2CCCO2)cc1 (configuration not stated) | 11µM* | -19% | 24µM* | -1 | 0% | 45µM*
CCOc1ccc(CNC(=O)c2cnc3sc(N(CC)CC)nn3c2=O)cc1 | 0%[59 µM] | 9% | x | x | x | x
CNC(=S)N(CCc1c(C)[nH]c2ccc(C)cc12)Cc1ccc(OC)c(OC)c1 | 50µM* | 5% | 7% | 1 | 0% | -13%
C/C(CC(=O)Nc1ccc(N(C)C)cc1)=N\NC(=O)Cc1csc(N)n1 | 45µM* | -14% | -15% | -3 | -1% | u
Cc1ccc(NC(=O)/C=C/c2ccccc2Cl)cc1Cl | -1%[59 µM] | 2% | x | x | x | x
COc1ccc(CNC(=O)Cn2ncc3c(=O)oc4ccccc4c32)c(OC)c1 | 5%[59 µM] | -1% | x | x | x | x
O=C(NCCO)c1cc2cc(Cl)cc(Cl)c2oc1=O | 3.2µM* | u | 13µM* | -1 | 1% | 35µM*
Cc1occc1C(=O)N/N=C/c1ccccc1[N+](=O)[O-] | u | 10% | -3% | 0 | 1% | u
O=C(NCCCO)/C(=C\c1ccco1)NC(=O)c1ccco1 | 71µM* | -19% | -6% | -2 | 1% | -7%
SMILES | G9a inh | VDR inh | PLK1 PBD block | CCT modulator | MmCpn inh | Sfp inh
COc1cc(OC)c(Nc2cc(C)nc3ncnn23)cc1Cl | 11µM* | -5% | x | x | x | x
Cc1ccc2c(c1)cc1c(=O)n(Cc3ccccc3Cl)nc(C)n12 | 6%[59 µM] | 16% | x | x | x | x
O=C(O)/C=C/C(=O)Nc1c(F)cccc1F | 50µM* | 6% | 5% | -1 | -3% | -6%
COc1ccc(-c2[nH]c(-c3ccc(OC)c(OC)c3)nc2SCC(=O)Nc2ccccc2)cc1 | -18%[59 µM] | 16% | x | x | x | x
O=C(CNc1ccccc1)N/N=C/c1ccc2c(c1)OCO2 | 17% | -21% | 24µM* | 1 | 1% | -1%
Cn1nnc2c(N3CCN(c4ccccc4Cl)CC3)ncnc21 | 1%[59 µM] | 9% | x | x | x | x
CCOc1ccc2nc(NC(=O)c3ccoc3C)sc2c1 | 42%[59 µM] | 8% | -16% | 2 | -2% | 89µM*

Bioassay records as filed in PubChem BioAssay.
